Experimental findings from PubChem BioAssay (Tox21) are described below.

The structures appear in SMILES notation. The source made the active and inactive calls. The call rests on the fitted dose curve; in most records, active means well fitted curve in the direction sought with a large enough effect in the repeat runs; inconclusive means weak or mixed curves; inactive means flat fitted curve, though single readings scatter.
On the % scale 0 is the no-effect control and ±100 the full control effect.

This experiment in a line: qHTS assay to test for compound auto fluorescence at 590 nm (red) in HepG2 cell free culture (AID 720684). As to conditions: cell-free medium autofluorescence, red 540/590 nm; series mostly up to 91.3 µM; fluorescence, % of Rose Bengal: at the top concentration. The text has this: U.S. Tox21 Program National Center for Advancing Translational Sciences [NCATS] NIH Chemical Genomics Center [NCGC] U.S. Environmental Protection Agency [EPA] National Institutes of Environmental Health Sciences [NIEHS] National Toxicology Program [NTP] U.S. Food and Drug Administration [FDA] Tox21 Assay Overview: Compound auto fluorescence often interferes with screening of the compound library against various biological targets and signaling pathways. Some of these compounds may have fluorophoric properties. Such properties may interfere with the assay outputs resulting in false positives and/or negatives. To decrease such complications and ensure the compound activities are relevant in terms of biological response, the Tox21 10K compound library was screened for auto fluorescence. From the fluorophores used as reporter signals in our screening assays, the auto fluorescence equivalencies of compounds against three fluorophores have been evaluated: Triamterene, Fluorescein and Rose Bengal sodium for blue, green and red fluorescence, respectively. The fluorescence intensities were measured using Excitation/Emission wavelengths at 405/460nm, 485/535nm and 540/590nm for blue, green and red labels, respectively. This assay includes the red fluorescence data.
Tox21 Assay Protocol Summary: 5 uL of culture medium (MEM containing 10% FBS) per well was dispensed into black wall/clear bottom 1536-well plates using a Multidrop Combi Dispenser (ThermoFisher Scientific, Waltham, MA). After 23 nL compound or DMSO vehicle was transferred into assay plate by a pintool work station (Kalypsys, San Diego, CA), fluorescence intensities in the assay plates were measured by an Envision (PerkinElmer, Shelton, CT) plate reader using three labels for measuring blue, green and red fluorescence at […] 460, 535 and 590nm respectively.
Background: qHTS replaces the single test concentration by a dilution series.
As for `Nc1ccccc1C(=O)OC/C=C/c1ccccc1`, the “fluorescence, % of Rose Bengal” value was 0.126% (inactive).

Consider `O=C/C(Cl)=C(/Cl)C(=O)O`, for which the outcome was inactive.

Take `O=C(O)COc1nc(Cl)c(Cl)cc1Cl`: the “fluorescence, % of Rose Bengal” value is -0.442% [at 95.7 µM] (inactive).

As to `Cc1ccc(OP(=O)(Oc2ccccc2)Oc2ccccc2)cc1`, the “fluorescence, % of Rose Bengal” value is -0.0231% [at 95.7 µM] (inactive).

For `CCCN(CC)CC1COC2(CCC(C(C)(C)C)CC2)O1` (stereo not given), the “fluorescence, % of Rose Bengal” value is -0.0179% (inactive).

For `Nc1ccc(Cc2ccc(N)c(Cl)c2)cc1Cl`, the “fluorescence, % of Rose Bengal” value was 0.129% (inactive).

In the case of `CC(C)CC(C)(c1ccc(O)cc1)c1ccc(O)cc1`, the result was inactive.

Turning to `C[C@]12CC[C@H]3[C@@H](CCC4=CC(=O)CC[C@@]43C)[C@@H]1CC[C@@H]2O`, the “fluorescence, % of Rose Bengal” value is -0.132% (inactive).

`CCOC(=O)CC(=O)CCl`: the “fluorescence, % of Rose Bengal” value was -0.32% (inactive).

`Cc1cc(N=Nc2ccccc2C)ccc1N`: the call was inactive.

Take `O=C(CCCN1CCC2(CC1)C(=O)NCN2c1ccccc1)c1ccc(F)cc1`: the “fluorescence, % of Rose Bengal” value is 0.0014% [at 46 µM] (inactive).

Take `c1ccc(OCC2CO2)cc1` (stereo not given): the “fluorescence, % of Rose Bengal” value is 0.0102% (inactive).

For the compound `C[C@@H]1CC[C@@]2(OC1)O[C@H]1[C@@H](O)[C@H]3[C@@H]4CC[C@H]5C[C@@H](O[C@@H]6O[C@H](CO)[C@H](O[C@@H]7O[C@H](CO)[C@@H](O)[C@H](O[C@@H]8OC[C@@H](O)[C@H](O)[C@H]8O)[C@H]7O[C@@H]7O[C@H](CO)[C@@H](O)[C@H](O[C@@H]8O[C@H](CO)[C@@H](O)[C@H](O)[C@H]8O)[C@H]7O)[C@H](O)[C@H]6O)[C@H](O)C[C@]5(C)[C@H]4CC[C@]3(C)[C@H]1[C@@H]2C`, the “fluorescence, % of Rose Bengal” value is 0.11% [at 95.7 µM] (inactive).

On to `C[C@@H]1O[C@@H](O[C@@H]2C=C3CC[C@@H]4[C@H](CC[C@]5(C)[C@@H](c6ccc(=O)oc6)CC[C@]45O)[C@@]3(C)CC2)[C@H](O)[C@H](O)[C@H]1O`, for which the fluorescence, % of Rose Bengal was -0.272% [at 18.6 µM] (inactive).

`Cc1cc(C(C)(C)c2cc(C)c(O)c(C)c2)cc(C)c1O`: the “fluorescence, % of Rose Bengal” value is 0.298% (inactive).

For `CCCN(CCC)c1c([N+](=O)[O-])cc(S(N)(=O)=O)cc1[N+](=O)[O-]`, the “fluorescence, % of Rose Bengal” value was -0.388% (inactive).

On to `CC(C)N1C(=O)N(c2ccccc2)CSC1=NC(C)(C)C`, for which the “fluorescence, % of Rose Bengal” value is 0.0273% (inactive).

In the case of `CC1(C)[C@H](C(=O)O[C@H](C#N)c2cccc(Oc3ccccc3)c2)[C@@H]1/C=C(\Cl)C(F)(F)F`, the “fluorescence, % of Rose Bengal” value was 0.0031% (inactive).

For `C=CC(=O)OCC(COC(=O)C=C)(COC(=O)C=C)COC(=O)C=C`, the “fluorescence, % of Rose Bengal” value was -0.151% (inactive).

In the case of `CCN(CC)C(=S)[S-].CCN(CC)C(=S)[S-].[Zn+2]`, the “fluorescence, % of Rose Bengal” value was 0.001% (inactive).

For `Nc1ccc(Sc2ccc(N)cc2)cc1`, the “fluorescence, % of Rose Bengal” value is 0.205% (inactive).

In the case of `Clc1ccc(COC(Cn2ccnc2)c2ccc(Cl)cc2Cl)cc1` (stereo not given), the call was inactive.

Take `CNC(C)Cc1ccc2c(c1)OCO2` (stereo not given): the “fluorescence, % of Rose Bengal” value is -0.0162% [at 95.7 µM] (inactive).

As for `O=CC(Br)(Br)Br`, the “fluorescence, % of Rose Bengal” value is 0.0229% (inactive).

Consider `COC(=O)N(C(=O)N1CO[C@@]2(C(=O)OC)Cc3cc(Cl)ccc3C2=N1)c1ccc(OC(F)(F)F)cc1`, for which the “fluorescence, % of Rose Bengal” value is 0.123% (inactive).

For the compound `O=C1NCN(c2ccccc2)C12CCN(CC1COc3ccccc3O1)CC2` (stereo not given), the “fluorescence, % of Rose Bengal” value was 0.0673% [at 46 µM] (inactive).

As to `CCCCCCCCCCCCCCCC[N+](C)(C)C`, the call was inactive.

`CCN`: the “fluorescence, % of Rose Bengal” value is 0.0142% (inactive).

On to `CN(C)S(=O)(=O)N(SC(F)(Cl)Cl)c1ccccc1`, for which the “fluorescence, % of Rose Bengal” value is 0.0784% (inactive).

On to `S=C(SSC(=S)N1CCCCC1)N1CCCCC1`, for which the “fluorescence, % of Rose Bengal” value is 0.171% [at 46 µM] (inactive).

Consider `CC(C)(O)c1cnn2c(-c3ccc(F)c(-c4c(F)cccc4C#N)c3)cnc2n1`, for which the “fluorescence, % of Rose Bengal” value was 0.0639% (inactive).

Consider `Oc1ccc2ccc3cccc4ccc1c2c34`, for which the “fluorescence, % of Rose Bengal” value was -0.156% (inactive).

For `CN(C)CCc1c[nH]c2ccc(O)cc12`, the “fluorescence, % of Rose Bengal” value is 0.0008% (inactive).

For `COc1cc(N)c(Cl)cc1C(=O)NC1CN2CCC1CC2` (stereo not given), the “fluorescence, % of Rose Bengal” value was -0.0104% [at 46 µM] (inactive).

In the case of `CC(=O)Nc1ccc2c(c1)Cc1ccccc1-2`, the “fluorescence, % of Rose Bengal” value is 0.164% [at 95.7 µM] (inactive).

Turning to `CCOP(=S)(OCC)OC(Cl)C(Cl)(Cl)Cl` (stereo not given), the “fluorescence, % of Rose Bengal” value is -0.0317% (inactive).

With `c1ccc2cc3c(cc2c1)-c1cccc2cccc-3c12`, the “fluorescence, % of Rose Bengal” value was 0.0657% (inactive).

On to `O=[N+]([O-])c1ccc(Oc2ccc(C(F)(F)F)cc2[N+](=O)[O-])cc1`, for which the “fluorescence, % of Rose Bengal” value is -0.123% (inactive).

Turning to `O=c1oc2ccccc2c(O)c1Cc1c(O)c2ccccc2oc1=O`, the fluorescence, % of Rose Bengal is 0.445% [at 18.6 µM] (inactive).

For the compound `Fc1cccc(Cl)c1CCl`, the “fluorescence, % of Rose Bengal” value is 0.0261% (inactive).
